According to the supplement of paper PMC10849652:
The full data set covers some 7,900 targets. This sample favours those with a hit. About 0.6% of all pairs of compound and target were hits.

How the values were obtained:
Test in all cases: log2 fold change, soluble protein after heating vs DMSO (PISA); higher = thermal stabilisation; K562 cells, 10 uM, 30 min; active = over 0.2 and 3.5 SD of the protein, either way, in both replicates (recomputed)
[1] = compound: CC1=C(C=C(C=C1)NC(=O)C2=CC(=CC=C2)N(C)C)NC(=O)C3=CC=C(C=C3)O
Method in brief: (§1)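 K562 cells at 2×10^6 cells/mL were treated with 10 μM compound for 30 min. Aliquots were heated for 3 min across 48°C-58°C, pooled, and extracted in PBS with 0.5% NP-40 at 4°C; soluble protein was the supernatant after 21,000xg for 90 min. Soluble protein was quantified by TMTpro 16plex LC-MS/MS with channel sums equalised, and reported as log2 fold change in thermal stability against DMSO controls, with values from duplicates.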

barasertib = compound: CCN(CCCOc1ccc2c(Nc3cc(CC(=O)Nc4cccc(F)c4)[nH]n3)ncnc2c1)CCOP(=O)(O)O [barasertib]
Method in brief: as §1

[2] = compound: CC1=CC=C(C=C1)SC2=C3C=C(SC3=CN=C2)C(=O)N
Method in brief: as §1

[3] = compound: CC1=NC(=CC=C1)C2=C(N=C(N2)C(C)(C)C)C3=CC4=NC=CN=C4C=C3
Method in brief: as §1

Nexturastat A = compound: CCCCN(Cc1ccc(C(=O)NO)cc1)C(=O)Nc1ccccc1 [Nexturastat A]
Method in brief: as §1

vemurafenib = compound: CCCS(=O)(=O)Nc1ccc(F)c(C(=O)c2c[nH]c3ncc(-c4ccc(Cl)cc4)cc23)c1F [vemurafenib]
Method in brief: as §1

[4] = compound: CCCS(=O)(=O)Nc1ccc(F)c(C(=O)c2c[nH]c3ncc(Cl)cc23)c1F
Method in brief: as §1

[5] = compound: CCCc1cc(C)[nH]c(=O)c1CNC(=O)c1cc(-c2ccnc(N3CCN(C)CC3)c2)cc2c1cnn2C(C)C
Method in brief: as §1

givinostat = compound: CCN(CC)Cc1ccc2cc(COC(=O)Nc3ccc(C(=O)NO)cc3)ccc2c1 [givinostat]
Method in brief: as §1

[6] = compound: CC1=C(C=C(C=C1)NC(=O)C2=CC(=CC=C2)C(C)(C)C#N)NC3=CC4=C(C=C3)N=CN(C4=O)C
Method in brief: as §1

Measured: log2 fold change

PLCXD1 (UniProt Q9NUJ7)
inactive: [1] 0.05 | barasertib -0.003

POLR2E (UniProt P19388)
inactive: [1] -0.094 | [2] 0 | [3] -0.091 | Nexturastat A 0.005 | vemurafenib 0.031 | [4] 0.018 | [5] 0.099 | givinostat -0.007 | barasertib -0.03

PSMB9 (UniProt P28065)
Sequence of UniProt P28065 (P28065 whole entry, looked up): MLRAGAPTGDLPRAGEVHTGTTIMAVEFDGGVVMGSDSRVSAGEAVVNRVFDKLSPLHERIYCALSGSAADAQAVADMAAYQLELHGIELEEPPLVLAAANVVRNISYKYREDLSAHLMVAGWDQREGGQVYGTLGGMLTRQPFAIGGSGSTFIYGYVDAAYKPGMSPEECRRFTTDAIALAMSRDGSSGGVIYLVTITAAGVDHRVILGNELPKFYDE
inactive: [6] -0.137 | [2] -0.032 | [3] -0.342 | Nexturastat A -0.233 | vemurafenib -0.08 | [4] -0.047 | givinostat -0.179 | barasertib 0.12

PIM1 isoform 2 (UniProt P11309)
inactive: [5] -0.566

PSMC1 (UniProt G3V4X1)
inactive: [2] -0.384 | [4] -0.154 | givinostat 0.095

PSMC3 (UniProt E9PLG2)
inactive: [6] -0.381 | [3] -0.217 | Nexturastat A 0.04 | vemurafenib -0.157 | [5] -0.08 | barasertib 0.02

PSMD8 (UniProt K7ERW6)
inactive: [3] -0.283 | vemurafenib -0.236

PTEN isoform 2 (UniProt P60484)
Sequence of UniProt P60484 (P60484 whole entry, looked up): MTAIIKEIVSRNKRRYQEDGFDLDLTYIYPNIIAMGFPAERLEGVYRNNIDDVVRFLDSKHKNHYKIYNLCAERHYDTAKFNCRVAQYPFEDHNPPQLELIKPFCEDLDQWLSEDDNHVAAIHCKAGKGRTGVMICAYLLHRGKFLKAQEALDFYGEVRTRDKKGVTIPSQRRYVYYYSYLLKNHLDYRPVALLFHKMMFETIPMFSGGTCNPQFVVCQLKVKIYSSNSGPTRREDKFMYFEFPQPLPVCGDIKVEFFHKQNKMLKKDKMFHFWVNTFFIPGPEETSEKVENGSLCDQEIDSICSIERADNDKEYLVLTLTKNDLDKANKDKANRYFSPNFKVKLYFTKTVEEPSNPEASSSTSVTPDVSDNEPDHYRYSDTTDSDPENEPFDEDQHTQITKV
inactive: [1] -0.035 | [2] 0.13 | [3] 0.064 | [4] -0.016 | givinostat -0.086

PDE4A (UniProt P27815)
inactive: [1] -0.028 | [2] -0.047 | [3] 0.062 | Nexturastat A 0.061 | vemurafenib 0.006 | [4] 0.024 | givinostat 0.015 | barasertib 0.049

PCF11 (UniProt O94913)
Sequence of UniProt O94913 (O94913 whole entry, looked up): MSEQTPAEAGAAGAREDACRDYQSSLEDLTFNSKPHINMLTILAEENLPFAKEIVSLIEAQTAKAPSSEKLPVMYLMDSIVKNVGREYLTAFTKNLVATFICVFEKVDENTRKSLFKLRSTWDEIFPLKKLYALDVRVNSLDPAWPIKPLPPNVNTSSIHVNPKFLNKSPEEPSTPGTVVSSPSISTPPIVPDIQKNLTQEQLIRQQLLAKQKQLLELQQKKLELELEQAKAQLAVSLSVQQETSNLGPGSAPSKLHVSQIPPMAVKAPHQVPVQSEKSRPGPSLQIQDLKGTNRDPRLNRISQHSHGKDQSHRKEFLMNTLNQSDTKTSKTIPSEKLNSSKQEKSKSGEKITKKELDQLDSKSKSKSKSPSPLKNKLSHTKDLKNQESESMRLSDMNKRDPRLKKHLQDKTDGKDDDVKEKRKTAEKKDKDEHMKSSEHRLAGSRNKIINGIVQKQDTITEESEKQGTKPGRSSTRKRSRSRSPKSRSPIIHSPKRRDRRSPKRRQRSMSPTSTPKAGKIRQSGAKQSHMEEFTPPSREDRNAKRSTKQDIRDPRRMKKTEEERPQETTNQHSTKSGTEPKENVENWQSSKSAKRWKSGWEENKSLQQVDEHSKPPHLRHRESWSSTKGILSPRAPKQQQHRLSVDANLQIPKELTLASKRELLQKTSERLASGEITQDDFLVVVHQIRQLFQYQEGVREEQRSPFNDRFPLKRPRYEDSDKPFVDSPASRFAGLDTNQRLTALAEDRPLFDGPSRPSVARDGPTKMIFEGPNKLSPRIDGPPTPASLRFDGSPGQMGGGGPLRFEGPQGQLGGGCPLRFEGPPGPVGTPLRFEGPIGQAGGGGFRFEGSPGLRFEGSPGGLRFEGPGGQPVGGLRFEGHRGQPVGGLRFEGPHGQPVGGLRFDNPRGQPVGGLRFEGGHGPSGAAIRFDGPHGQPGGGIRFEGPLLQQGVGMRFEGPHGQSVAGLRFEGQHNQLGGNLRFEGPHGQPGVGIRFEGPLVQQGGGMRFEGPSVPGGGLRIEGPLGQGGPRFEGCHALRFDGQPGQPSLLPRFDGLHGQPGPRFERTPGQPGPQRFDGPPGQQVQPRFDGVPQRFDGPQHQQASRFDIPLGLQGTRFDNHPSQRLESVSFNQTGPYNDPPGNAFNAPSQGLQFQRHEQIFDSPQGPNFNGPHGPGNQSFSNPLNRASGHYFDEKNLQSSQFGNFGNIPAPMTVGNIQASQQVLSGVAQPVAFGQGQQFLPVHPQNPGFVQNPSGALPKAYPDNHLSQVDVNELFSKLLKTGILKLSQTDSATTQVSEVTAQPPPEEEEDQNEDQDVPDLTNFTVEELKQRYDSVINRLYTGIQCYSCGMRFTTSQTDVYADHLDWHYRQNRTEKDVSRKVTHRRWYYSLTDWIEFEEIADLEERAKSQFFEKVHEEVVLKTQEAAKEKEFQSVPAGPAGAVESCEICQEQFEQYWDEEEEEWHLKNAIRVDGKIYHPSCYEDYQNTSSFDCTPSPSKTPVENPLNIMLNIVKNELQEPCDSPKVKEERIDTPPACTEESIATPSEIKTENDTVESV
inactive: [1] 0.045 | [2] 0.019 | [3] -0.018 | vemurafenib -0.058 | [4] 0.006 | [5] -0.3 | barasertib -0.168

PIAS4 (UniProt Q8N2W9)
Sequence of UniProt Q8N2W9 (Q8N2W9 whole entry, looked up): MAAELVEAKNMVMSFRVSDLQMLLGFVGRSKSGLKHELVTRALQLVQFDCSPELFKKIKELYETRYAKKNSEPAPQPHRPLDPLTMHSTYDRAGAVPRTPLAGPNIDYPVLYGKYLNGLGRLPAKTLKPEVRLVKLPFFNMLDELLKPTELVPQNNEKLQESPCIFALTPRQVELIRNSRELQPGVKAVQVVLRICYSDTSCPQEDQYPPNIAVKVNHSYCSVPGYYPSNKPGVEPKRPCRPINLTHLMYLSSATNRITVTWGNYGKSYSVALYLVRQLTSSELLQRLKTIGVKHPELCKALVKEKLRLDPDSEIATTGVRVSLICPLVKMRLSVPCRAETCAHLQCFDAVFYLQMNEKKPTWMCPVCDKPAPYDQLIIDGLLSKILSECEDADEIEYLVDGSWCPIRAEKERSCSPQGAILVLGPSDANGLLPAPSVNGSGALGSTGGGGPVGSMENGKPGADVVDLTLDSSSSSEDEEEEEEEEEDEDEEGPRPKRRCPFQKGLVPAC
inactive: [1] -0.137 | [2] -0.101 | [3] 0.222 | Nexturastat A 0.353 | [4] 0.07 | [5] 1.31

PSD3 (UniProt Q9NYI0)
Sequence of UniProt Q9NYI0 (Q9NYI0 whole entry, looked up): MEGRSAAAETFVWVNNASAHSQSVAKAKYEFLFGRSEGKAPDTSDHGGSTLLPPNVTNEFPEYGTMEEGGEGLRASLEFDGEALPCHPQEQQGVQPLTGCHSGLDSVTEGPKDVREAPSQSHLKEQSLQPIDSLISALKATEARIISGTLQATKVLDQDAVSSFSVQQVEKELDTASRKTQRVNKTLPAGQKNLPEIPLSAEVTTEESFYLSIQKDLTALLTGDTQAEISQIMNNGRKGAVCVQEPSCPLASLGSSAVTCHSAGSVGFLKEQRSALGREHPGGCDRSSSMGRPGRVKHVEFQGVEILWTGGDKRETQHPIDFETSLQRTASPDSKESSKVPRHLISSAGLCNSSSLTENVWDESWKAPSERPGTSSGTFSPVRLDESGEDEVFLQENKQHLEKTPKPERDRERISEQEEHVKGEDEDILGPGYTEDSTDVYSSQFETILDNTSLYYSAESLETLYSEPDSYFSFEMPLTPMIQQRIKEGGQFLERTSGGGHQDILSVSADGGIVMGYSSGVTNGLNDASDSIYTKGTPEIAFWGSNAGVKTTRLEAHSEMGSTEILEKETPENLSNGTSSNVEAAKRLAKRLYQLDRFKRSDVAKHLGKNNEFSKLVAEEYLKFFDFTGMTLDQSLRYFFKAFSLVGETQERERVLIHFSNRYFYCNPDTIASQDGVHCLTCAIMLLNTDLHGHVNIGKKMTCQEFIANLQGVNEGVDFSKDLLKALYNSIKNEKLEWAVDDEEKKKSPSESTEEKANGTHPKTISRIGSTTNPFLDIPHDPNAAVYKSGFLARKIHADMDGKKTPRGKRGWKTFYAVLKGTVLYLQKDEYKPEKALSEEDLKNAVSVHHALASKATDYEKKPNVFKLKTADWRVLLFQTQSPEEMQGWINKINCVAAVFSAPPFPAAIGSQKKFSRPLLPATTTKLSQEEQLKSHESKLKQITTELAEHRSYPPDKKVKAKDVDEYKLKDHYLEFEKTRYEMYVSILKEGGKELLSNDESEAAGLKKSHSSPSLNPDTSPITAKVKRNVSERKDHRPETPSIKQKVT
inactive: [1] -0.059 | [2] -0.01 | [3] 0.023 | vemurafenib -0.019 | [4] 0.049 | [5] 0.025

PAN2 (UniProt Q504Q3)
inactive: vemurafenib -0.128 | barasertib 0.088

PHC3 isoform 7 (UniProt Q8NDX5)
Sequence of UniProt Q8NDX5 (Q8NDX5 whole entry, looked up): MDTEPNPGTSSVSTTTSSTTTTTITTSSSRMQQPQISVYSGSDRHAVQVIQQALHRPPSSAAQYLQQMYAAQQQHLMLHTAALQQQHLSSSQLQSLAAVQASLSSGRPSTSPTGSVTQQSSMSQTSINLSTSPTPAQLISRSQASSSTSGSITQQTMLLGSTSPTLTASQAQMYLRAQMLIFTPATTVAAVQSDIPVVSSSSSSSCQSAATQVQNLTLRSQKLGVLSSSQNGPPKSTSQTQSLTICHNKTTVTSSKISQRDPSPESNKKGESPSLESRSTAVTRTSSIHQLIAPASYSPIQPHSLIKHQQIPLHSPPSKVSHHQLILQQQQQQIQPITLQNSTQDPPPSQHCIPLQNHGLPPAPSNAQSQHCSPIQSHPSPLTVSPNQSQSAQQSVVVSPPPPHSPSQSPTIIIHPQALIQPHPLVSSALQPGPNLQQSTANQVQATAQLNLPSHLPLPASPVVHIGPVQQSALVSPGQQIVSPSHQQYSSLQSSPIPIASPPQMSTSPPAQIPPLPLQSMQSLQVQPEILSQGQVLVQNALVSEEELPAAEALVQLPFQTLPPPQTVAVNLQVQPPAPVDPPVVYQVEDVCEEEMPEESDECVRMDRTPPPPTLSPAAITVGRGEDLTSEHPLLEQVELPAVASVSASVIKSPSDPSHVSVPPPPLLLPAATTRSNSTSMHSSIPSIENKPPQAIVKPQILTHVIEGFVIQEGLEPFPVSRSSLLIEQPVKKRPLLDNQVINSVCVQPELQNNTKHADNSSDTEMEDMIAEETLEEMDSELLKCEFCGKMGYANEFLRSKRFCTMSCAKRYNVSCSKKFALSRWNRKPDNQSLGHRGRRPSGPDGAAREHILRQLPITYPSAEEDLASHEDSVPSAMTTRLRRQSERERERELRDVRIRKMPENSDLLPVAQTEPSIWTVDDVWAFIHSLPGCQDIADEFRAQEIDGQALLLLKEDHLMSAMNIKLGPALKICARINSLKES
inactive: [6] 0.102 | [2] 0.088 | [3] 0.266 | Nexturastat A -0.43 | [4] 0.096 | [5] 0.116 | givinostat 0.17 | barasertib 0

PTP4A3 (UniProt O75365)
inactive: vemurafenib 0.207 | barasertib -0.01

PRKX (UniProt P51817)
Sequence of UniProt P51817 (P51817 whole entry, looked up): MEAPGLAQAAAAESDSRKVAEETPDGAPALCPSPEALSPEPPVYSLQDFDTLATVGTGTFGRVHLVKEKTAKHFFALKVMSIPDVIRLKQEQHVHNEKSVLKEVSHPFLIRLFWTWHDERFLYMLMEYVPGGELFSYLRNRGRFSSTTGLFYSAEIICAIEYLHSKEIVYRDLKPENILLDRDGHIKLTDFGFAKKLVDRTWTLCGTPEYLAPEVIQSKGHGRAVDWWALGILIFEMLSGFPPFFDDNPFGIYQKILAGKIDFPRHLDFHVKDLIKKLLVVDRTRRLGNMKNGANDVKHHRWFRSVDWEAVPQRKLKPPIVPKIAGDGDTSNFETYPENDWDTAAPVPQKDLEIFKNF
inactive: [5] -0.103 | givinostat 0.036 | barasertib 0.126

PDE6D (UniProt O43924)
inactive: [6] -0.081 | [3] -0.117 | Nexturastat A 0.15 | vemurafenib -0.022 | [5] -0.028 | givinostat -0.052 | barasertib 0.002
